Each structure is given as a SMILES string. Calls of active or inactive are those of the source.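 Rule for the calls: active = IC50 below 10 µM at human M5 in a calcium flux test, acting as a negative modulator; inactive = the rest.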

The target of the test is Muscarinic acetylcholine receptor M5 (Homo sapiens) (UniProt P08912). In words: M5 muscarinic receptor negative allosteric modulators, cell-based, single concentration, human M5 (AID 743025). The following applies: CHO-K1 hM5, ACh EC80 calcium flux, Fluo-4; at 10 µM; hits give low values.
Sequence of Muscarinic acetylcholine receptor M5 (Homo sapiens) (P08912 whole entry, looked up): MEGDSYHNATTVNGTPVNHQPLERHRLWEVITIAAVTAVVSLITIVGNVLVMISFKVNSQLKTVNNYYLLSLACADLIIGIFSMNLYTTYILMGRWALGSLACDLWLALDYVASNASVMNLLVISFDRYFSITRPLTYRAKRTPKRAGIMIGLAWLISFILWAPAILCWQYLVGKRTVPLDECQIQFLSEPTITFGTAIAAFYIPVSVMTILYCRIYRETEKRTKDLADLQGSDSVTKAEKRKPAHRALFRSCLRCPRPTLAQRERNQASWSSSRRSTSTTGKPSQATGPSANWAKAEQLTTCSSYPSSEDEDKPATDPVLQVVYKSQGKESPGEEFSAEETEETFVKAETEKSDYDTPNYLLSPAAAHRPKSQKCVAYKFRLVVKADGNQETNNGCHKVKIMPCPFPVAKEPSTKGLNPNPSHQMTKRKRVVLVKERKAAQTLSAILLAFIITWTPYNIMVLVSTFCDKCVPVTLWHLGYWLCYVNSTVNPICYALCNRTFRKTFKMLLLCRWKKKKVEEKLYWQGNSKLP
On to `O=C(c1ccc2c(c1)OCO2)N1CCN2C(=O)c3ccccc3C12c1ccc(Cl)cc1` (configuration not stated), for which the activity remaining is 8.65% (active).

Take `O=C(c1cc(Cl)cc(Cl)c1)N1CCN2C(=O)c3ccccc3C12c1ccccc1` (configuration not stated): the activity remaining was 5.4% (active).

As to `CS(=O)(=O)c1ccc(C23c4ccccc4C(=O)N2CCN3C(=O)c2ccc(F)c(F)c2)cc1` (configuration not stated), the activity remaining was 77.3% (inactive).

On to `O=C(c1ccc(F)cc1)N1CCCC1c1ccccc1` (configuration not stated), for which the activity remaining was 87% (inactive).

In the case of `O=C1c2ccccc2C2(c3ccccc3)N1CCN2S(=O)(=O)c1cccc(C(F)(F)F)c1` (configuration not stated), the activity remaining was 80% (inactive).

For the compound `O=C(c1ccccc1C(F)(F)F)N1CCN2C(=O)c3ccccc3C12c1ccccc1` (configuration not stated), the activity remaining was 82.4% (inactive).

With `O=C(c1ccccc1)N1CCCC1c1ccccc1` (configuration not stated), the activity remaining is 88.8% (inactive).

Take `O=C(c1cccc(F)c1)N1CCN2C(=O)c3ccccc3C12c1ccccc1` (configuration not stated): the activity remaining is 86% (inactive).

For the compound `O=C(c1ccc(SC(F)(F)F)cc1)N1CCN2C(=O)c3ncccc3C12c1ccccc1` (configuration not stated), the activity remaining was 62.1% (inactive).

With `O=C(c1ccc(C(F)(F)F)cc1)N1CCN2C(=O)c3ccccc3C12c1ccccc1` (configuration not stated), the activity remaining is 1.06% (active).

Take `CC(C)(C)C(=O)N1CCN2C(=O)c3ccccc3C21c1ccccc1` (configuration not stated): the activity remaining was 83.6% (inactive).

`O=C(c1cccc(C(F)(F)F)c1)N1CCCN2C(=O)c3ccccc3C12c1ccc(Cl)cc1` (configuration not stated): the activity remaining is 78.6% (inactive).

As for `Cc1ccc(C23c4ccccc4C(=O)N2CCN3C(=O)c2ccc(OC(F)(F)F)cc2)cc1` (configuration not stated), the activity remaining was 6.55% (active).

On to `O=C(Nc1cccc(C(F)(F)F)c1)N1CCN2C(=O)c3ccccc3C12c1ccccc1` (configuration not stated), for which the activity remaining is 76.4% (inactive).

For the compound `COc1ccc(C23c4ccccc4C(=O)N2CCN3C(=O)c2ccccc2C)cc1` (configuration not stated), the activity remaining is 49.9% (active).

With `COc1ccc(C23c4ccccc4C(=O)N2CCN3C(=O)c2ccc(C(F)(F)F)cc2)cc1` (configuration not stated), the activity remaining was 48% (active).

For `O=C(c1ccc(OC(F)(F)F)cc1)N1CCCN2C(=O)c3ccccc3C12c1ccc(Cl)cc1` (configuration not stated), the activity remaining was 76.4% (inactive).

`O=C(c1cc(F)cc(F)c1)N1CCN2C(=O)c3ccccc3C12c1ccccc1` (configuration not stated): the activity remaining was 4.21% (active).

Consider `CN(C)c1ccc(C(=O)N2CCN3C(=O)c4ccccc4C23c2ccccc2)cc1` (configuration not stated), for which the activity remaining was 88% (inactive).

Regarding `Cc1ccc(C23NCCN2C(=O)c2ccccc23)cc1` (configuration not stated), the activity remaining was 77.4% (inactive).

With `Cc1ccc(C(=O)N2CCN3C(=O)c4ccccc4C23c2ccc(Cl)cc2)cc1` (configuration not stated), the activity remaining was 17.9% (active).

As for `O=C(Nc1ccc(F)cc1F)N1CCN2C(=O)c3ccccc3C12c1ccc(Cl)cc1` (configuration not stated), the activity remaining is 77.2% (inactive).

Regarding `O=C1c2ccccc2C2(c3ccc(Cl)cc3)NCCCN12` (configuration not stated), the activity remaining is 70.4% (inactive).

Regarding `O=C(c1ccc(Cl)c(Cl)c1)N1CCN2C(=O)c3ccccc3C12c1ccccc1` (configuration not stated), the activity remaining was 30.5% (active).

As for `Cc1ccc(C23c4ccccc4C(=O)N2CCN3C(=O)c2ccc(F)cc2)cc1` (configuration not stated), the activity remaining was 14.1% (active).

Take `O=C(c1ccc(F)cc1F)N1CCN2C(=O)c3ccccc3C12c1ccccc1` (configuration not stated): the activity remaining is 69% (inactive).

Consider `O=C(NCCNC(=O)c1ccccc1C(=O)c1ccc(F)cc1)c1ccccc1`, for which the activity remaining is 86.1% (inactive).

Take `C=CCN1C[C@H](C)N2C(=O)c3ccccc3[C@@]12c1ccc(Cl)cc1`: the activity remaining is 64.3% (inactive).

As for `COc1ccc(C23c4ccccc4C(=O)N2CCN3C(=O)c2cccc(C(F)(F)F)c2)cc1` (configuration not stated), the activity remaining is 47.9% (active).

As to `CN(C(=O)c1ccccc1)C(c1ccccc1)c1ccccc1`, the activity remaining is 84.3% (inactive).

Regarding `O=C(c1cccc(C(F)(F)F)c1)N1CCN2C(=O)c3ncccc3C12c1ccccc1` (configuration not stated), the activity remaining is 76.6% (inactive).

Consider `O=C(c1ccc(F)c(F)c1)N1CCN2C(=O)c3ccccc3C12c1ccc(O)cc1` (configuration not stated), for which the activity remaining is 65.9% (inactive).

Regarding `O=C(c1ccc(Br)cc1)c1ccccc1C(=O)N1CCCN(C(=O)c2ccccc2)CC1`, the activity remaining is 78.1% (inactive).

Consider `O=C(c1ccncc1)N1CCN2C(=O)c3ccccc3C12c1ccc(Cl)cc1` (configuration not stated), for which the activity remaining was 72.4% (inactive).

On to `O=C(c1ccc2c(c1)CCO2)N1CCN2C(=O)c3ccccc3C12c1ccc(Cl)cc1` (configuration not stated), for which the activity remaining is 71.1% (inactive).

As to `N#CC1(c2ccccc2)CCCN1C(=O)c1ccccc1` (configuration not stated), the activity remaining is 84.8% (inactive).

For the compound `O=C1c2ccccc2C2(c3ccccc3)N1CCN2C(=O)C1CC1` (configuration not stated), the activity remaining is 86.4% (inactive).

The values above are taken from PubChem BioAssay AID743025 (Vanderbilt Specialized Chemistry Center, 2013).
